# Measurements as given in the supplement of paper PMC8728848.
# About 410 targets per protein were measured; listed, in parts, are those with the strongest signals and a random draw of the rest.
# B1: Epa1-NP-mutant-Y228A (Candida glabrata), Q6VBJ0 (protein)
# chain: MILNPALFLNKCVCIYTTLILLLLTNGGYATSSNDISLASKDPTTFPLGCSPDITTPKKGLSMELYSYDFRKKGSYPCWDAAYLDPNYPRTGYKSHRLLAKVDGVTGNINFYYHATKGCTPQLGHLPASYNYPKPLTMTNFTMLLYGYFRPKVTGFHTFTISADDLLFVNFGAGNAFDCCRRDSSADHFGNYQAYAIWGSKTAKDELTVHLDAGVYYPIRLFYNNREADGALSFTFKTESNENTVSDFSEYFFSLDDTEEGCPGLISYDSSCASVKTSKIIGIDYHTETPNENLVPITKTIYHLGIPCTGTTTTPLCGSGFYDPLANKCVTINTSSTSSVTKTTSHTTSKEVSFHSSISSQKTLIPKSIPSPYGPIKSQSIPTEMETSSEISSSEYAFSDVISTPSHSPYTKKHSSLNSSSYTSTVIHSLTSYSISQGIFSTSLSEQNITSKSSTDKFSTATSMSNNITQSSIIISQFSTNNENYTTTSMHTSSDKISTETLNNSISTTTSILFSNSSTILKNNTTIISSDKDTHYHPVNPTIVCSTNKTEIICASITQPSISNSNNHWSSSVLKFNSTTVRSTLPSSAGSNETSINVPFSSSTESNTSTSSTSTSNSKMVRSTLPSSAGSNETSISVPFSSSTESNTSTSSTSTSNSKMVRSTLPSSAGSNETSINVPFSSSTESNTSTSSTSTSNSKTVRSTPFSSAGIIMTSLSQRNNKSASSYASSNSKCYNTADSCRKVHSTPSYLLTSSYTSEGVDYDCSLVSTKLKINDTNCVNNKHTTKSCLKTSVTTTIPTLEIKTARKSSSNTIGLHSYPTSSPNKSISSAPIIGYISSFKTIKTASPSYQTSDLTTITTITSLNNPGSTAVENTHESNDKSRKTSSNDISSKHSVIKETKDAVESSNKSHQTNTLKCSSIIIASSSHNSYESLGGTTLTLTLSKVYSPQNNDTLPFLEISEVNPSRTVLPESSKMMQYLTSTEERNKTARNTIATNIVSISTFHFEGEGNAIRMGYTQLLLMLIGIIVMNIGT
# How the values were obtained:
# Assay in all cases: glycan array binding signal (z-score within array); higher = stronger binding
# Conditions in all cases: glycan notation: IUPAC condensed, linker removed; mutation: Y228A
# [1] = molecular target: Fuc(a1-2)Gal(b1-3)GlcNAc(b1-3)[Gal(b1-4)GlcNAc(b1-6)]Gal(b1-4)Glc
# Method in brief: (§1)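 Glycan array data came from 3228 arrays in the Consortium for Functional Glycomics database, and only arrays with an available protein sequence were kept. Glycan names were put into IUPAC-condensed notation, and columns mapping to the same glycan were averaged. The binding signal is a within-array Z-score, averaged across arrays of one protein sequence run at different concentrations or buffers and across linkers. A negative Z-score can be read as non-binding.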
# [2] = molecular target: Fuc(a1-2)Gal(b1-3)[Fuc(a1-4)]GlcNAc(b1-2)Man(a1-3)[Fuc(a1-2)Gal(b1-3)[Fuc(a1-4)]GlcNAc(b1-2)Man(a1-6)]Man(b1-4)GlcNAc(b1-4)[Fuc(a1-6)]GlcNAc(b1-4)[Fuc(a1-6)]GlcNAc
# Method in brief: as §1
# [3] = molecular target: Fuc(a1-2)Gal(b1-4)GlcNAc(b1-2)Man(a1-3)[Fuc(a1-2)Gal(b1-4)GlcNAc(b1-2)Man(a1-6)]Man(b1-4)GlcNAc(b1-4)GlcNAc
# Method in brief: as §1
# [4] = molecular target: Fuc(a1-2)Gal(b1-4)GlcNAc6S
# Method in brief: as §1
# [5] = molecular target: Fuc(a1-2)Gal(b1-4)[Fuc(a1-3)]GlcNAc(b1-3)GalNAc
# Method in brief: as §1
# [6] = molecular target: Fuc(a1-2)Gal6S(b1-4)Glc6S
# Method in brief: as §1
# [7] = molecular target: Fuc(a1-2)[Gal(a1-3)]Gal(b1-4)[Fuc(a1-3)]Glc
# Method in brief: as §1
# [8] = molecular target: Fuc(a1-2)[GalNAc(a1-3)]Gal(b1-3)GalNAc(a1-3)[Fuc(a1-2)]Gal(b1-4)GlcNAc
# Method in brief: as §1
# [9] = molecular target: Fuc(a1-2)[GalNAc(a1-3)]Gal(b1-3)GlcNAc(b1-3)GalNAc
# Method in brief: as §1
# [10] = molecular target: Fuc(a1-2)[GalNAc(a1-3)]Gal(b1-4)GlcNAc(b1-3)[Fuc(a1-2)[GalNAc(a1-3)]Gal(b1-4)GlcNAc(b1-6)]GalNAc
# Method in brief: as §1
# [11] = molecular target: Fuc(a1-3)[Gal(b1-4)]GlcNAc(b1-6)GalNAc
# Method in brief: as §1
# [12] = molecular target: Fuc(a1-3)[Gal(b1-4)]GlcNAc(b1-6)[Gal(b1-3)GlcNAc(b1-3)]Gal(b1-4)Glc
# Method in brief: as §1
# Gal(a1-2)Gal = molecular target: Gal(a1-2)Gal
# Method in brief: as §1
# [13] = molecular target: Gal(a1-3)Gal(b1-4)GlcNAc(b1-2)Man(a1-3)[Gal(a1-3)Gal(b1-4)GlcNAc(b1-2)Man(a1-6)]Man(b1-4)GlcNAc(b1-4)GlcNAc
# Method in brief: as §1
# Gal(a1-3)GalNAc = molecular target: Gal(a1-3)GalNAc
# Method in brief: as §1
# [14] = molecular target: Gal(a1-4)Gal(b1-4)GlcNAc(b1-2)Man(a1-3)[Gal(a1-4)Gal(b1-4)GlcNAc(b1-2)Man(a1-6)]Man(b1-4)GlcNAc(b1-4)GlcNAc
# Method in brief: as §1
# Gal(b1-3)Gal = molecular target: Gal(b1-3)Gal
# Method in brief: as §1
# Gal(b1-3)Gal(b1-4)GlcNAc = molecular target: Gal(b1-3)Gal(b1-4)GlcNAc
# Method in brief: as §1
# [15] = molecular target: Gal(b1-3)GalNAc(a1-3)[Fuc(a1-2)]Gal(b1-4)Glc
# Method in brief: as §1
# [16] = molecular target: Gal(b1-3)GlcNAc(a1-3)Gal(b1-4)GlcNAc
# Method in brief: as §1
# Gal(b1-3)GlcNAc(b1-2)Man = molecular target: Gal(b1-3)GlcNAc(b1-2)Man
# Method in brief: as §1
# [17] = molecular target: Gal(b1-3)GlcNAc(b1-2)Man(a1-3)[Gal(b1-3)GlcNAc(b1-2)Man(a1-6)]Man(b1-4)GlcNAc(b1-4)[Fuc(a1-6)]GlcNAc
# Method in brief: as §1
# [18] = molecular target: Gal(b1-3)GlcNAc(b1-2)Man(a1-3)[GlcNAc(b1-4)][Gal(b1-3)GlcNAc(b1-2)Man(a1-6)]Man(b1-4)GlcNAc(b1-4)GlcNAc
# Method in brief: as §1
# [19] = molecular target: Gal(b1-3)GlcNAc(b1-3)Gal(b1-4)GlcNAc(b1-6)[Gal(b1-3)GlcNAc(b1-3)]Gal(b1-4)Glc
# Method in brief: as §1
# [20] = molecular target: Gal(b1-3)GlcNAc(b1-6)Gal(b1-4)GlcNAc
# Method in brief: as §1
# [21] = molecular target: Gal(b1-3)GlcNAc(b1-6)GalNAc
# Method in brief: as §1
# Gal(b1-3)GlcNAc6S = molecular target: Gal(b1-3)GlcNAc6S
# Method in brief: as §1
binder,measurement,setting,value
B1,glycan array binding signal (z-score),[1],-0.261
same,glycan array binding signal (z-score),[2],-0.098
same,glycan array binding signal (z-score),[3],-0.023
same,glycan array binding signal (z-score),[4],-0.027
same,glycan array binding signal (z-score),[5],-0.103
same,glycan array binding signal (z-score),[6],-0.325
same,glycan array binding signal (z-score),[7],-0.203
same,glycan array binding signal (z-score),[8],-0.281
same,glycan array binding signal (z-score),[9],0.018
same,glycan array binding signal (z-score),[10],-0.156
same,glycan array binding signal (z-score),[11],-0.289
same,glycan array binding signal (z-score),[12],-0.025
same,glycan array binding signal (z-score),Gal(a1-2)Gal,-0.233
same,glycan array binding signal (z-score),[13],-0.232
same,glycan array binding signal (z-score),Gal(a1-3)GalNAc,-0.151
same,glycan array binding signal (z-score),[14],0.054
same,glycan array binding signal (z-score),Gal(b1-3)Gal,11.6
same,glycan array binding signal (z-score),Gal(b1-3)Gal(b1-4)GlcNAc,10.2
same,glycan array binding signal (z-score),[15],0.088
same,glycan array binding signal (z-score),[16],-0.17
same,glycan array binding signal (z-score),Gal(b1-3)GlcNAc(b1-2)Man,3.19
same,glycan array binding signal (z-score),[17],2.29
same,glycan array binding signal (z-score),[18],2.24
same,glycan array binding signal (z-score),[19],2.26
same,glycan array binding signal (z-score),[20],2.32
same,glycan array binding signal (z-score),[21],-0.142
same,glycan array binding signal (z-score),Gal(b1-3)GlcNAc6S,7.1
